G9a block = qHTS Assay for Inhibitors of Histone Lysine Methyltransferase G9a. Histone-lysine N-methyltransferase EHMT2 (Homo sapiens), Q96KQ7. G9a H3K9 monomethylation, AlphaScreen, 2 h. Potency, µM (highest dose often 102 µM), usual class: inhibitors. 350,000 compounds, 8.8% hits. AID 504332, 2011; further: nearly all actives have a fitted effect of over 75% in size
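Readings reflect AlphaScreen signal from monomethyl-H3K9 antibody detection. HMT at 20 nM; substrate b-H3K9 500 nM; cofactor SAM 20 uM; 2 h RT reaction; compounds tested as titrations in qHTS with 15 min preincubation.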
HP1b chromo inh = HTS for Inhibitors of HP1-beta Chromodomain Interactions with Methylated Histone Tails; AlphaScreen HP1-beta / biotin-H3K9me3 peptide binding; Potency, µM (titrated, usually from 114 µM), most hits filed as inhibitors; 390,000 compounds, 0.56% hits; further: nearly all actives have a fitted effect of over 70% in size
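HP1-beta protein (50 nM final) preincubated 30 min at room temperature with biotinylated H3(1-18)K9me3 peptide (50 nM) in PBS pH 7.4, 0.01% Tween-20, then compound added for 30 min. AlphaScreen streptavidin donor/nickel chelate acceptor beads (10 ug/mL final), 30 min dark, luminescence read.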
PLK1 PBD block = qHTS for Inhibitors of PLK1-PDB (polo-like kinase 1 - polo-box domain): Primary Screen. Plk1 PBD binding of FITC phosphopeptide, fluorescence polarization. 360,000 compounds, 2.8% hits. Potency, µM, actives largely listed as inhibitors; further: series mostly up to about 57 µM; nearly all actives have a fitted effect of over 65% in size
Target sequence (P53350 whole entry, looked up, the tested form may be a part): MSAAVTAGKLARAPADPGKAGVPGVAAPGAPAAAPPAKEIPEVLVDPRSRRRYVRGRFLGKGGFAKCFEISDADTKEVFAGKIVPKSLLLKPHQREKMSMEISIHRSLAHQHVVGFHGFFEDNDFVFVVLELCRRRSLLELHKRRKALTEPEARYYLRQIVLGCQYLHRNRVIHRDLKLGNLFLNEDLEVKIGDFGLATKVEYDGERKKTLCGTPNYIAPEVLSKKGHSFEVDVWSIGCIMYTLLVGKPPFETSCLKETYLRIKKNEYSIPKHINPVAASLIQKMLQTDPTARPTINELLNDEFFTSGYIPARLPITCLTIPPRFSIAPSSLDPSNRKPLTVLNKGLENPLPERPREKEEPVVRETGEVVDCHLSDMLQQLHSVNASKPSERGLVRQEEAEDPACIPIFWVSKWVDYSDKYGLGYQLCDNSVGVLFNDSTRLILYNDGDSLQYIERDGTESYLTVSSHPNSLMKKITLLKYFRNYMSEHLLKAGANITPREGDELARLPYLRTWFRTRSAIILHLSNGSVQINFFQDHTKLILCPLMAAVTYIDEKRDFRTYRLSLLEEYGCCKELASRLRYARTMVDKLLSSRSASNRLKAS
BAZ2B inh = qHTS Assay for Inhibitors of BAZ2B. AlphaScreen BAZ2B-H3K14Ac peptide displacement. Potency, µM (highest dose often 114 µM), most hits filed as inhibitors. 360,000 compounds, 4.4% hits; further: nearly all actives have a fitted effect of over 60% in size
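Multi-concentration screen (max 110 uM) measuring displacement of acetylated histone H3 peptide from BAZ2B by AlphaScreen, using 50 nM protein, 50 nM peptide and 10 ug/mL streptavidin donor plus Ni-chelate acceptor beads.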
JMJD2A Tudor inh = qHTS Assay for Inhibitors of JMJD2A-Tudor Domain. Lysine-specific demethylase 4A (Homo sapiens), O75164. AlphaScreen JMJD2A-Tudor / H3K4me3 peptide binding. Potency, µM (doses to about 114 µM), hits mostly inhibitors. 390,000 compounds, 4.4% hits. AID 504339, 2011; further: nearly all actives have a fitted effect of over 50% in size
PI5P4Ka inh = qHTS for Inhibitors of phosphatidylinositol 5-phosphate 4-kinase (PI5P4K); Phosphatidylinositol 5-phosphate 4-kinase type-2 alpha (Homo sapiens), P48426; PI5P4Kalpha enzyme, ADP-Glo luminescence, 60 min; active compounds read low; max response, %; 330,000 compounds, 1.2% hits; AID 652105, 2013; active means max response of -50% or lower; inconclusive means between -30% and -50%; inactive means -30% or higher; further: value at the top dose of about 77 µM
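qHTS, 1536-well: enzyme/substrate mix, compound by pin tool, 5 microM ATP final; RT 60 min; ADP-Glo reagents 1 (45 min) then 2 (30 min); luminescence.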
A number is an active result; i = inactive; ? = inconclusive; nt = no result shown; ! = a repeat was not active; [ ] = dose if it differs, or a comment. Most compounds without a hit are left out; they make up all but 12% or so of the library. Unless noted, the call rests on the fitted dose curve; in most records, active means well fitted curve in the direction sought with a large enough effect; inconclusive means small, poorly fitted or top-dose-only effect, or another doubt; inactive means no such curve, though single readings can be large; an effect the other way counts as inactive or inconclusive.

SMILES	G9a block	HP1b chromo inh	PLK1 PBD block	BAZ2B inh	JMJD2A Tudor inh	PI5P4Ka inh
Cc1nn(-c2ccccc2)c(C)c1/C=N/n1cnnc1	i	i	i	nt	i	i
CCN1CCc2c(sc(NC(=S)NC(=O)c3ccccc3)c2C#N)C1	i[0.0925 µM]	?	11µM	?	50µM	-62
O=[N+]([O-])c1ccc2c(c1)nc1n2CCN(c2ccccc2)C1	13µM	i	i	?	i	?
COc1ccc(CCNC(=O)COc2ccc(-c3ccc(C#N)cc3)cc2)cc1	i	i	i	i	i	i
COc1cccc(NC(=O)C2Cc3ccccc3CN2C(=O)c2ccco2)c1 (stereo not drawn)	35µM	i	i	i	i	i
O=C(Cn1cc(CNCc2ccccc2)nn1)Nc1cc(C(F)(F)F)ccc1Cl	nt	nt	nt	nt	i	nt
COc1ccc(CCN2C(=O)c3cccnc3C2=O)cc1OC	i	i	i	79µM	i	i
Cc1cc(NC(=S)Nc2ccccc2)ccc1Br	i[0.501 µM]	i	i	i	i	nt
COc1ccc(CCNC(=O)c2c(Nc3ccccc3C)sc(C(=O)c3ccccc3)c2N)cc1OC	8.91µM	i	nt	?	?	nt
COC(=O)c1ccc(C)cc1	nt	i	i	nt	i	i
N#Cc1c(-c2ccc(F)cc2)cc(-c2ccccc2)nc1SCC(=O)NCC(=O)O	nt	?	19µM	50µM	79µM	i
COCCN1CCn2c(nc3cc(NC(=O)c4cccs4)ccc32)C1	20µM	i	i	i	i	nt
CCN1CCN(CC(=O)Nc2ccc(N(C)C)cc2)CC1	?	i	i	?	7.1µM	i
Cc1ccccc1N(CC(=O)Nc1ccccc1C(=O)O)S(C)(=O)=O	i	i	i	i	i	nt
Cc1cc([N+](=O)[O-])ccc1NC(c1nnc(-c2ccccc2)o1)c1ccccc1F (stereo not drawn)	i	i	nt	i	i	nt
COc1cc(/C=C/C(=O)OCC(=O)NCc2ccc(F)cc2)ccc1O	nt	i	i	nt	i	i
C=C(C)C(=O)Oc1ccc(N=Nc2ccc(C)cc2)ccc1=O	nt	10µM	21.2µM	nt	3.55µM	i
Fc1ccccc1C(NCCc1ccc(Cl)cc1)c1nnc(-c2ccccc2)o1 (stereo not drawn)	i	i	nt	i	i	nt
N#Cc1c(NC(=O)c2cccc(S(=O)(=O)Nc3ccc(C(=O)O)cc3)c2)sc2c1CCCC2	50µM	i	?	56µM	i	i
CCCCOc1ccc(CN2CCSCC2)cc1	nt	?	i	i	28µM	i
O=C(Cc1n[nH]c(=O)c2ccccc12)OCC(=O)c1ccccc1Cl	i	i	i	i	i	i
COc1ccccc1C(=O)O/N=C(\N)c1ccccn1	nt	i	i	i	i	i
CC(=O)c1ccc(NC(=S)NCCc2cccc(Cl)c2)cc1	i	i	i	?	i	i
Cc1ccc(NC(=O)CCS(=O)(=O)c2ccc3nc(C)sc3c2)cc1	i	i	27µM	i	i	i
Cc1c(Cl)cccc1NC(=O)CCN1CCCCC1	?	i	i	i	i	i
SMILES	G9a block	HP1b chromo inh	PLK1 PBD block	BAZ2B inh	JMJD2A Tudor inh	PI5P4Ka inh
CC(Nc1ccc(F)cc1)=[N+](C)CCNS(=O)(=O)c1ccc(Cl)cc1	22µM	?	?	50µM	20µM	?
O=C(Nc1cc(Cl)cc2c1-c1ccc(Cl)cc1C2O)C(Cl)Cl (stereo not drawn)	nt	i	i	nt	i	i
COc1nc(NCCc2ccc(OC)c(OC)c2)nc(NC(C)(C)CO)n1	i	i	i	i	i	nt
O=C(NC1CC1)c1ccc2c(c1)ncn2C1CCCC1	i[0.501 µM]	i	i	i	i	nt
O=C(c1ccccc1)N1CCN(C2CCCCC2)CC1	7.94µM	?	i	?	7.08µM	i
CCC(C)(C)n1nnnc1C(c1cc2cc(C)ccc2[nH]c1=O)N1CCCC1 (stereo not drawn)	8.9µM	i	i	i	i	nt
Cn1c(=O)c2cn3c(c2n(C)c1=O)C(c1ccccc1)CC(c1ccccc1)=N3 (stereo not drawn)	8.91µM	i	?	?	?	i
COCCCNc1nc2nonc2nc1N1C[C@H]2CC[C@H]1C2	nt	i	i	i	i	i
CCc1ccccc1NC(=O)c1ccc2c(O)c(S(=O)(=O)c3ccc(OC)cc3)c(=O)[nH]c2c1	i	i	3.4µM	i	20µM	i
O=C(CCN1C(=O)/C(=C/c2ccccc2)SC1=S)NC1CCS(=O)(=O)C1 (stereo not drawn)	i	i	?	i	i	i
O=C(CN1CCN(c2ccc(F)cc2)CC1)c1cccs1	16µM	i	i	i	i	i
Cc1ccc(CNC(=O)CC2Oc3ccccc3NC2=O)cc1 (stereo not drawn)	i	i	nt	i	i	nt
CCN(CC)S(=O)(=O)c1cc(-c2nn(C)c(=O)c3ccccc23)ccc1C	?	i	i	50µM	?	i
O=C(CCN1C(=O)c2ccccc2C1=O)Nc1ccc(S(=O)(=O)N2CCOCC2)cc1	i	i	23.8µM	i	?	nt
Cc1cc(C(O)c2ncc(-c3ccccc3F)[nH]2)ccc1F (stereo not drawn)	nt	nt	i	nt	nt	i
CCN(CC)c1ccc(NC2CC(=O)N(CCc3ccc(OC)cc3)C2=O)cc1 (stereo not drawn)	?	?	i	35µM	40µM	i
COc1ccc(C2=NOC(C(=O)Nc3cccnc3Cl)C2)cc1 (stereo not drawn)	i	i	i	i	i	i
Cc1nnc(SCC(=O)N(CC(C)C)C2CCS(=O)(=O)C2)n1N (stereo not drawn)	i	i	i	i	i	i
CCN(CC)S(=O)(=O)c1ccc2c(c1)[nH]c(=S)n2CC	7.9µM	i	?	nt	i	i
Cc1cccc(C)c1NC(=O)CS(=O)CC(=O)Nc1ccc(N2CCOCC2)cc1 (stereo not drawn)	?	i	i	i	i	i
CC(C)(C)S(=O)N1Cc2cc(C(=O)NCc3ccc(Oc4ccccc4)cc3)nc(-c3cccc(-c4cc5ccccc5o4)c3)c2[C@@H]1CCO (stereo partly drawn)	nt	nt	i	nt	nt	i
O=C(Cc1ccc(Cl)cc1)NCCCNC(=O)c1cccnc1	i	i	i	i	i	i
Cc1cc(C)nc(NS(=O)(=O)c2ccc(NC(=O)CSc3ncn[nH]3)cc2)n1	i	i	27µM	i	?	i
Cc1ccc2[nH]c(=O)c(CNC(C)(C)C)cc2c1	?	i	i	i	i	i
COc1cc(CN2C(=O)C(C)ON=C2c2ccccc2F)cc(OC)c1 (stereo not drawn)	nt	nt	i	nt	nt	i

Screening results as filed in PubChem.
